LT uptake inh: qHTS Assay for Anthrax Lethal Toxin Internalization. Cells, anthrax lethal toxin internalization, FRET ratio (460/530). AID 912, 2007. Potency, µM (highest dose often 40 µM), usual class: inhibitors. actives 0.67% (n = 70,000); further: nearly all actives have a fitted effect of over 50% in size
AmpC inh no det: Promiscuous and Specific Inhibitors of AmpC Beta-Lactamase (assay without detergent); AmpC nitrocefin hydrolysis, absorbance 480 nm, no detergent; actives 1.8% (n = 71,000); Potency, µM (top dose mostly 28.7 µM); AID 585, 2007; P00811
Target sequence (P00811 whole entry, looked up): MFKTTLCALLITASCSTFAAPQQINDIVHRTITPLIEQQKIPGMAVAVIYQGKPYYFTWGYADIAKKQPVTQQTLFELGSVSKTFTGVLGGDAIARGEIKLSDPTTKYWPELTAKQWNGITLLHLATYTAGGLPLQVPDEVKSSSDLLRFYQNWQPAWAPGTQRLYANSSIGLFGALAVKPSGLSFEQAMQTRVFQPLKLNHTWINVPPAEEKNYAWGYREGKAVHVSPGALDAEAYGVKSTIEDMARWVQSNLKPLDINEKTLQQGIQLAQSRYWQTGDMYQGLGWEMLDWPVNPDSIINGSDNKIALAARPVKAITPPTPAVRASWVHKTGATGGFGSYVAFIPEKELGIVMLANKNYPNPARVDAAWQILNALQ
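Enzyme, pH 7.0 phosphate. Compound titrations were pre-incubated with AmpC for 15 min at room temperature before nitrocefin (stock 800 uM) addition; product formation was recorded at 480 nm every 20 s for 4 min.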
AmpC inh det: Promiscuous and Specific Inhibitors of AmpC Beta-Lactamase (assay with detergent). P00811. AID 584, 2007. purified AmpC, nitrocefin hydrolysis with detergent. actives 0.09% (n = 71,000). Potency, µM (doses to about 28.7 µM); active means well fitted curve in the direction sought with a large enough effect; inconclusive means small, poorly fitted or top-dose-only effect
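E. coli AmpC (5.3 nM) in 20 mM phosphate pH 7.0 with 0.01% Triton X-100, preincubated 15 min RT with compound; nitrocefin (2 uL of 800 uM stock) hydrolysis followed by 480 nm absorbance every 20 s over 4 min.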
Prx2 Sm inh: Schistosoma Mansoni Peroxiredoxins (Prx2); Schistosoma mansoni peroxiredoxin 2 (Prx2); S. mansoni Prx2 activity coupled to TGR/GSH (TGR is thioredoxin glutathione reductase), NADPH fluorescence loss, qHTS; actives 0.07% (n = 65,000); Potency, µM; AID 448, 2006
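Prx2 activity was followed as the loss of NADPH fluorescence (ex 365/em 450 nm), read every 30 sec for 8 min after H2O2 start. The enzyme mix (50 nM Prx2, 25 nM TGR, GSH, NADPH; pH 7.4 phosphate buffer) was incubated with compound for 15 min at room temperature first.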
Numbers stand for hits; 0 = inactive; ? = inconclusive; - = no result shown; ! = not active in a repeat; [ ] = another dose, or the depositor's remark. Shown are actives, neighbours in structure and some others; about 2.4% of the full set was active somewhere. Unless noted, the call rests on the fitted dose curve.

SMILES	LT uptake inh	AmpC inh no det	AmpC inh det	Prx2 Sm inh
CC(C)(C)C(=O)[C@@H]1[C@@H]2C(=O)N(c3ccc4c(c3)OCCO4)C(=O)[C@@H]2C2c3ccccc3C=CN21 (some centres not stated)	1.3µM	0	0	0
Cc1noc(/C=C/N(C)C)c1S(=O)(=O)N1CCc2ccccc21	?	4µM[single pt active]	0	0
CC(C)CN(C)c1nc(N)c(C(=O)N=C(N)N)nc1Cl	0	0	0	0
O=C(NCc1cccs1)O[C@H]1C[C@H]2CC[C@@H]1C2	?	0[5.75 µM]	0[5.75 µM]	0
COCCOC(=O)c1[nH]c2c(c1C)C(=O)CC(c1cc(OC)ccc1OC)C2 (configuration not stated)	0	0	0	0
COc1ccc(NC(=O)CC2Oc3ccc(C)cc3NC2=O)cc1 (configuration not stated)	0	4µM[single pt active]	0	0
COCCCNC(=O)CN1C(=O)CSc2ncccc21	0	0	0	0
Clc1ccc(-c2nnc(N3CCCC3)nn2)cc1	-	10µM	0	0
CCC(c1nnnn1Cc1ccco1)N(CCc1ccccc1)Cc1cc2cc(C)ccc2[nH]c1=O (configuration not stated)	0	0	0	0
O=C1CC(O)(C(F)(F)F)Oc2c1ccc1ccccc21 (configuration not stated)	10µM	0	0	-
N[C@H](Cn1cc(I)c(=O)[nH]c1=O)C(=O)O	?	0	0	0
O=C(Nc1cccc(-c2nc3ncccc3o2)c1)c1cc2ccccc2o1	3.2µM	0	0	0
Cn1cccc1C(=O)Nc1nc(-c2ccccn2)cs1	0	0	0	0
CC1CCN(Cc2ccc(NC(=O)CC3Oc4ccccc4NC3=O)cc2)CC1 (configuration not stated)	0	4µM[single pt active]	0	0
O=S(=O)(NCCNC/C=C\c1ccc(Br)cc1)c1cccc2cnccc12	?	0	0	-
O=C(c1cc2ccccc2cc1OCC(O)CN1CCCCC1)N1CCCCC1 (configuration not stated)	0	4µM[single pt active]	0	0
CNc1sc(C(=O)c2cccs2)c(N)c1-c1nc2ccccc2s1	?	13µM[single pt active]	0	0
Clc1ccccc1NN(Cc1ccncc1)c1ccccc1Cl	0[8 µM]	0[5.75 µM]	0[5.75 µM]	0
COc1ccc(S(=O)(=O)N2c3ccc(Cl)cc3[C@](O)(c3ccccc3Cl)[C@@H]2C(=O)N2CCC[C@H]2C(N)=O)cc1OC	0	-	-	-
O=C(Nc1ccccc1)Nc1ccc(S(=O)(=O)N2CCCCC2)cc1	?	0	0	0
COc1cccc(-c2nc(CS(=O)CC(=O)NC3CCCC3)c(C)o2)c1 (configuration not stated)	0	3.98µM[single pt active]	0	0
Cc1ccc(C)o1	?	0	0	-
CCOC(=O)C1CCN(C(c2cc(OC)c(OC)c(OC)c2)c2sc3nc(C)nn3c2O)CC1 (configuration not stated)	16µM	0	0	0
CS(=O)(=O)c1nc(-c2ccco2)cc(C(F)(F)F)n1	10µM	0	0	0
CNc1ncnc2c1ncn2[C@@H]1O[C@@H](CO)[C@H](O)[C@@H]1O	0	0	0	0
SMILES	LT uptake inh	AmpC inh no det	AmpC inh det	Prx2 Sm inh
COC(=O)C1=C(C)NC(C)=C([N+](=O)[O-])[C@@H]1c1ccccc1C(F)(F)F	?	0	0	?
O=C1CC(N2CCC(c3nc4ccccc4[nH]3)CC2)C(=O)N1Cc1ccccc1 (configuration not stated)	0	0	0	0
Cc1cc(NC(=O)c2noc3c2CCc2ccccc2-3)no1	0	4µM[single pt active]	0	0
CCOc1ccc(C(=O)c2ccc(OCC)c(N)c2)cc1N	10µM	0	0	-
O=c1c(-c2ccc(Cl)cc2)nc2cnc(N3CCNCC3)nc2n1Cc1ccc(F)cc1	?	0	0	0
COc1ccc2[nH]cc(CCNc3ncncc3-c3c(C)noc3C)c2c1	0	0	0	0
O=C1c2ccccc2C(Nc2cccnc2)N1Cc1ccccc1Cl (configuration not stated)	0	4µM[single pt active]	0	0
O=C(NCCN1C(=O)C2C3C=CC(C3)C2C1=O)Nc1ccccc1 (configuration not stated)	0	4µM[single pt active]	0	0
CN1CCN(S(=O)(=O)c2ccc(NC(=O)Nc3cccc(Cl)c3)cc2)CC1	13µM	0	0	0
Cn1c(=O)c2cc(S(=O)(=O)N3CCOCC3)ccc2n(C)c1=O	0	0	0	0
COc1ccccc1N1CCN(c2cc(=O)n(-c3ccc(Br)cc3)c(=O)[nH]2)CC1	0	16µM[single pt active]	0	0
CCOC(=O)CCN1C(=O)[C@H]2[C@H]3[C@H](O)[C@H](O)C/C(=N/NC(=O)OCc4ccccc4)[C@@H]3CC[C@@H]2C1=O	0[8 µM]	-	-	-
CCCn1c(=O)[nH]c2nc(-c3ccc(S(=O)(=O)O)cc3)[nH]c2c1=O	0	0	0	0

High-throughput results (PubChem)
